Here are results for 76 compounds from PubChem BioAssay AID652062 (Broad Institute, 2013).

About 1,100 (79%) of roughly 1,400 compounds were called active.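 Rule for the calls: active = fitted half-maximal concentration of a falling signal no higher than twice the top valid dose in every test run; inconclusive = runs disagree, or flat partial inhibition, or poor fit; inactive = every run inactive: flat, wrong direction, or potency beyond limit.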 The set was probably picked from earlier hits. Only a sample is shown. Results with a measured potency or affinity are listed apart.

The test can be described thus: inhibitors of clade B AD8 Env fusion, dose response, cell-based, cherry-pick (AID 652062). To be noted: HeLa-AD8 Env / CEM-CCR5 cell fusion, luciferase; at 35 µM (top of the series) unless noted.
On to `O=C(C[C@@H]1C[C@@H]2c3cc(NC(=O)c4ccc5c(c4)OCO5)ccc3O[C@@H]2[C@@H](CO)O1)NCc1ccc(Oc2ccccc2)cc1`, for which the activity change, negative = inhibition turned out to be 0.613% [at 16 µM]. The figure for `O=C(C[C@H]1C[C@H]2c3cc(NC(=O)C4CCC4)ccc3O[C@H]2[C@@H](CO)O1)NCc1ccc2c(c1)OCO2` is 38.8% [at 30 µM]; for `O=C(C[C@H]1C[C@H]2c3cc(NC(=O)Cc4ccncc4)ccc3O[C@H]2[C@@H](CO)O1)NCc1ccncc1` it is 20.8%. `O=C(C[C@@H]1C[C@@H]2c3cc(NC(=O)Nc4ccccc4)ccc3O[C@@H]2[C@@H](CO)O1)NCc1ccccc1`: the activity change, negative = inhibition is 42.6% [at 30 µM]. Turning to `COc1ccc(S(=O)(=O)N(C)C[C@@H]2Oc3ccc(NC(=O)C4CCCCC4)cc3CC(=O)N([C@@H](C)CO)C[C@@H]2C)cc1`, the activity change, negative = inhibition was 5.28% [at 16 µM]. In the case of `O=C(N[C@@H]1CC[C@H](CCNS(=O)(=O)c2ccc(F)cc2)O[C@@H]1CO)C1CC1`, the activity change, negative = inhibition stood at 21.6%. The figure for `COc1cc2c(cc1OC)C(=O)N1[C@H]3c4cc(Cl)ccc4OC[C@@H]3[C@H](c3ccccc3)[C@]1(C)C(=O)N2` is -26.3%. For `C[C@@]12C(=O)N(Cc3ccco3)CC(=O)N1[C@H]1c3ccccc3OC[C@@H]1[C@@H]2c1ccccc1`, the activity change, negative = inhibition stood at 2.22%. Take `C[C@H]1NC(=O)[C@@]2(C)[C@H](c3ccccc3)[C@H]3COc4ccccc4[C@@H]3N2C1=O`: the activity change, negative = inhibition amounted to 80.3%. Turning to `Cc1cc(Cl)ccc1OCC(=O)NNC(=O)C1CSC2(C)CCC(=O)N12` (stereo unspecified), the activity change, negative = inhibition was 1.11%. Consider `COc1ccc([Si](C)(C)[C@H]2[C@H](CCO)O[C@@]3(C(=O)N(Cc4cccc(N5CCOC5=O)c4)c4ccccc43)[C@@H]2C)cc1`, for which the activity change, negative = inhibition worked out at 108%. Turning to `COc1ccc(S(=O)(=O)N2CCCCC2)cc1NC(=O)CCCOc1ccc(C)cc1`, the activity change, negative = inhibition stood at 3.18%.

As to `COc1ccc(S(=O)(=O)N2CCCCC2)cc1NC(=O)CN(Cc1ccco1)Cc1ccco1`, the activity change, negative = inhibition was -14.6%. `CCCCCCOc1ccc(OC(=O)c2ccncc2)cc1`: the activity change, negative = inhibition is -6.3%. As for `COc1ccc(-c2c(C)nn3c(C(F)(F)F)cc(C)nc23)cc1`, the activity change, negative = inhibition amounted to 123%. In the case of `CSc1ncccc1C(=O)OCC(=O)Nc1ccc(C)c(S(=O)(=O)N2CCOCC2)c1`, the activity change, negative = inhibition was -12.3% [at 16 µM].

Regarding `CC(=O)Nc1ccc(C(=O)OCC(=O)NC(=O)NCc2ccccc2)cc1`, the activity change, negative = inhibition stood at 16.9%. Turning to `O=C(COC(=O)c1cc(S(=O)(=O)N2CCOCC2)ccc1O)NCc1ccc2c(c1)OCO2`, the activity change, negative = inhibition came to 28.5%. `CO[C@H]1CN(C)C(=O)c2cc(NC(=O)c3ccc(F)cc3)ccc2OC[C@H](C)N(C(=O)CN(C)C)C[C@@H]1C`: the activity change, negative = inhibition came to 6.3%. Regarding `CO[C@H]1CN(C)C(=O)c2ccc(NC(=O)Nc3cccc(F)c3)cc2OC[C@@H](C)N(C(C)=O)C[C@H]1C`, the activity change, negative = inhibition amounted to 72.4%. On to `CO[C@H]1CN(C)C(=O)c2ccc(NC(=O)Nc3cccc(F)c3)cc2OC[C@H](C)NC[C@H]1C`, for which the activity change, negative = inhibition was determined as 25.2%. Consider `CCCC(=O)Nc1ccc2c(c1)OC[C@H](C)N(C(=O)CN(C)C)C[C@@H](C)[C@H](OC)CN(C)C2=O`, for which the activity change, negative = inhibition was -2.16%. Take `COCC(=O)Nc1ccc2c(c1)C(=O)N(C)C[C@@H](OC)[C@H](C)CN(C(C)=O)[C@H](C)CO2`: the activity change, negative = inhibition came out at 28.2%.

`CCc1ccc(C(=O)CN2C(=O)NC(C)(c3ccc(C)cc3)C2=O)cc1` (stereo unspecified): the activity change, negative = inhibition was -27.5%.

As for `COc1cccc(S(=O)(=O)N(C)C[C@H]2Oc3cc(C4=CCCC4)ccc3S(=O)(=O)N([C@H](C)CO)C[C@@H]2C)c1`, the activity change, negative = inhibition came out at 27.1%. `C[C@H]1CN([C@@H](C)CO)C(=O)Cc2cc(NS(=O)(=O)c3ccccc3)ccc2O[C@@H]1CN(C)Cc1ccc(Cl)c(Cl)c1`: the activity change, negative = inhibition was -28.9%.

As to `C[C@@H]1CN([C@H](C)CO)C(=O)c2cc(NS(=O)(=O)c3ccc(F)cc3)ccc2O[C@H]1CN(C)Cc1ccc(C(F)(F)F)cc1`, the activity change, negative = inhibition was -13.8%.

In the case of `COc1ccc(-c2cn(CC[C@H]3CC[C@H](NS(=O)(=O)c4ccccc4C)[C@H](CO)O3)nn2)cc1`, the activity change, negative = inhibition turned out to be 2.4%.

`COc1ccccc1S(=O)(=O)N[C@H]1CC[C@H](CC(=O)N2CCN(C)CC2)O[C@H]1CO`: the activity change, negative = inhibition was -27.9%. Take `COc1ccc(S(=O)(=O)N[C@@H]2CC[C@@H](CC(=O)NCCc3ccncc3)O[C@@H]2CO)cc1`: the activity change, negative = inhibition is -13%. Take `CNC[C@H]1Oc2c(NC(=O)Nc3ccc4c(c3)OCO4)cccc2C(=O)N([C@H](C)CO)C[C@@H]1C`: the activity change, negative = inhibition is 65.2%. Regarding `COC(=O)[C@H](Cc1ccccc1)NC(=O)Cn1cnc(C(=O)Nc2ccc(C)c(C)c2)n1`, the activity change, negative = inhibition came out at 23.2%. For `CCOc1ccccc1C(=O)NCC(=O)NNC(=O)CN(C)S(=O)(=O)c1ccc(Cl)cc1`, the activity change, negative = inhibition is -52.6%.

With `Nc1c(S(=O)(=O)c2ccccc2)cnc2c(-c3ccc(F)cc3)cnn12`, the activity change, negative = inhibition worked out at 63.4% [at 16 µM]. The figure for `COc1ccc(OC)c(-c2cc(C(=O)Nc3c(C)nn(Cc4ccc(Cl)cc4)c3C)no2)c1` is -43.8%. `Cc1ccc2c(c1)c1c3n2CCN(CCC#N)C3CCC1` (stereo unspecified): the activity change, negative = inhibition was determined as 81.2%. Regarding `N#C[C@H]1[C@@H](c2ccccc2/C=C/c2ccccc2)[C@@H](CO)N1S(=O)(=O)c1cccc(F)c1`, the activity change, negative = inhibition came out at 108%. The figure for `N#C[C@@H]1[C@H](c2ccc(-c3ccccc3F)cc2)[C@@H](CO)N1C(=O)c1ccccn1` is -32.3%; for `CCC(=O)N(C)C(c1ccccc1Cl)c1nnnn1-c1c(C)cccc1C` (stereo unspecified) it is 49.6%. For `Cc1ccc(S(=O)(=O)N(C)C)cc1NC(=O)C(C)N(C)CCOc1ccc(Cl)cc1` (stereo unspecified), the activity change, negative = inhibition is -21.5% [at 8 µM]. The figure for `COc1ccc(NC(=O)CN2CCC(C(N)=O)(N3CCCCC3)CC2)cc1` is -10%; for `COCC(=O)N(C)C[C@H]1Oc2ncc(Br)cc2C(=O)N([C@H](C)CO)C[C@H]1C` it is 50.8%; for `COCCCNC(=O)c1sc2ncnc(N3CCc4ccccc4C3)c2c1C` it is 60.7%. Consider `O=C(c1ccccc1)N1CCN(c2ncnc3sc4c(c23)CCC4)CC1`, for which the activity change, negative = inhibition was -54.4%. The figure for `Cc1ccc(C2Oc3ccccc3C3=C2C(c2cccs2)n2ncnc2N3)cc1` (stereo unspecified) is 12.9%; for `CC(NNC(=S)N1CCCCCC1)c1ccc2ccccc2n1` (stereo unspecified) it is -26.1%. The figure for `CN1CC(c2ccccc2)C2(SC(=S)N(Cc3ccco3)C2=O)C12C(=O)Nc1ccccc12` (stereo unspecified) is -103%.

In the case of `C[C@H]1CN([C@@H](C)CO)C(=O)c2cccc(NC(=O)c3ccncc3)c2O[C@@H]1CN(C)C(=O)Nc1cccc2ccccc12`, the activity change, negative = inhibition is 63.7%. In the case of `CNC[C@H]1Oc2c(NC(=O)Nc3cccc4ccccc34)cccc2C(=O)N([C@H](C)CO)C[C@H]1C`, the activity change, negative = inhibition came to 104%.

As for `O=C(NCc1cccc(F)c1)[C@@H]1[C@@H](CO)[C@@H]2Cn3c(ccc(-c4cccnc4)c3=O)[C@H]1N2CC1CC1`, the activity change, negative = inhibition stood at 1.91%. As to `NC(=S)c1ccc(OCCCc2ccccc2)cc1`, the activity change, negative = inhibition was determined as 30.2%. As for `O=C(C[C@@H]1C=C[C@@H](NC(=O)c2ccccc2)[C@H](CO)O1)NCc1ccc(Oc2ccccc2)cc1`, the activity change, negative = inhibition was -28.3%.

For `C[C@@H]1CN([C@H](C)CO)C(=O)c2cccc(NS(=O)(=O)c3ccc(Cl)cc3)c2O[C@@H]1CN(C)Cc1ccc(Cl)c(Cl)c1`, the activity change, negative = inhibition was -25.6%.

On to `C[C@H]1CN([C@@H](C)CO)C(=O)c2cccc(NS(=O)(=O)c3ccc(Cl)cc3)c2O[C@@H]1CN(C)Cc1ccc(C(F)(F)F)cc1`, for which the activity change, negative = inhibition is 9.5%. As for `CN(C)CC(=O)Nc1ccc2c(c1)[C@H]1C[C@@H](CC(=O)NCCc3ccccc3)O[C@H](CO)[C@H]1O2`, the activity change, negative = inhibition was found to be 14.9% [at 30 µM]. Regarding `COc1cccc(S(=O)(=O)N[C@H]2CC[C@H](CC(=O)NCc3ccncc3)O[C@@H]2CO)c1`, the activity change, negative = inhibition came out at 30.8%. Consider `Cc1ccc2c(c1)C(=C(C#N)C#N)CCN2`, for which the activity change, negative = inhibition came out at 85.1%. As for `C[C@@H]1CN([C@H](C)CO)S(=O)(=O)c2ccc(-c3ccccc3)cc2O[C@@H]1CN(C)Cc1ccccc1`, the activity change, negative = inhibition is -17.9%.

On to `C[C@H]1CN([C@@H](C)CO)S(=O)(=O)c2ccc(-c3ccc(F)cc3)cc2O[C@H]1CN(C)Cc1cccc(F)c1`, for which the activity change, negative = inhibition is -95%. Turning to `C[C@H]1CN([C@@H](C)CO)S(=O)(=O)c2ccc(-c3cccc(C#N)c3)cc2O[C@H]1CN(C)Cc1cccc(F)c1`, the activity change, negative = inhibition stood at 4.15%. Regarding `COc1cc(-c2cc(OC)c(O)c(OC)c2)cc(OC)c1O`, the activity change, negative = inhibition was determined as 27.9%. With `CCc1nc(N2CCCCC2C)c2oc3ccccc3c2n1` (stereo unspecified), the activity change, negative = inhibition was determined as 131%. As for `CCc1nc(N2CCCCC2)c2oc3ccccc3c2n1`, the activity change, negative = inhibition was found to be 16.4%. The figure for `C=CCN1C(=S)CC(c2ccccc2)=Nc2ccccc21` is 1.53%. The figure for `C[C@H](CO)N1C[C@H](C)[C@@H](CN(C)Cc2ccncc2)Oc2cc(C3=CCCCC3)ccc2S1(=O)=O` is 57.2% [at 15 µM]; for `C[C@@H]1CN([C@@H](C)CO)S(=O)(=O)c2ccc(C3=CCCC3)cc2O[C@@H]1CN(C)C(=O)C1CCOCC1` it is 50.5%. The figure for `COc1ccc(Nc2ncc(C(=O)N3CCN(c4ccc(F)cc4)CC3)c3ccccc23)cc1` is 0.701%; for `COc1ccc2[nH]c3c(N4CCC(O)(c5cccc(C(F)(F)F)c5)CC4)ncnc3c2c1` it is -33.8%. Turning to `Cc1noc(C)c1S(=O)(=O)Nc1cccc2c1O[C@H](CN(C)Cc1ccc(C(F)(F)F)cc1)[C@H](C)CN([C@H](C)CO)C2=O`, the activity change, negative = inhibition is 36.8%. On to `C[C@@H]1CN([C@@H](C)CO)C(=O)c2cccc(NS(=O)(=O)c3ccc(F)cc3)c2O[C@@H]1CN(C)Cc1ccc(C(F)(F)F)cc1`, for which the activity change, negative = inhibition was -35.8%. Consider `C[C@@H]1CN([C@H](C)CO)C(=O)c2cccc(NS(=O)(=O)c3ccc(F)cc3)c2O[C@@H]1CN(C)Cc1ccc(C(F)(F)F)cc1`, for which the activity change, negative = inhibition was -28.7%. The figure for `COc1ccc(CCNC(=O)COC(=O)c2cccn2C)cc1` is -11.1%. As for `O=S(=O)(NCC[C@H]1CC[C@H](NS(=O)(=O)c2ccccc2Cl)[C@H](CO)O1)c1ccc(Cl)cc1`, the activity change, negative = inhibition stood at 67.6% [at 30 µM].

Regarding `O=S(=O)(NCC[C@@H]1CC[C@@H](NS(=O)(=O)c2ccccc2Cl)[C@H](CO)O1)c1ccc(Cl)cc1`, the activity change, negative = inhibition stood at 68.7%.

In the case of `Cc1ccc2c(C)nc(Nc3nc(CSc4nnnn4-c4ccccc4)cc(=O)[nH]3)nc2c1`, the activity change, negative = inhibition is -21.8%.

Turning to `C=CCOc1c(Br)cc(CNc2ccc(NC(=O)C(C)C)c(OC)c2)cc1OC`, the activity change, negative = inhibition stood at 129%.
